Records with an inconclusive call do not appear. Entries that show only a call come without a potency. Activity calls are given as the source filed them.
Biological target: Estrogen receptor beta (Homo sapiens) (UniProt Q92731)
Assay: qHTS assay to identify small molecule agonists of the estrogen receptor beta (ER-beta) signaling pathway (AID 1259377; active means well fitted activation curve with a large enough effect in the signal ratio in the repeat runs, not every such curve was filed as active; the % refers to the signal ratio)
Conditions: ER-beta-UAS-bla HEK293T, beta-lactamase FRET ratio, 16 h; series mostly up to 92.4 µM
Summary of the method: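 qHTS in ER-beta-UAS-bla HEK293T cells: 6 hr settling, then 16 hr compound at 37C, then LiveBLAzer substrate 2 h at RT before fluorescence reading.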

Estrogen receptor beta (Homo sapiens), sequence (Q92731 whole entry, looked up): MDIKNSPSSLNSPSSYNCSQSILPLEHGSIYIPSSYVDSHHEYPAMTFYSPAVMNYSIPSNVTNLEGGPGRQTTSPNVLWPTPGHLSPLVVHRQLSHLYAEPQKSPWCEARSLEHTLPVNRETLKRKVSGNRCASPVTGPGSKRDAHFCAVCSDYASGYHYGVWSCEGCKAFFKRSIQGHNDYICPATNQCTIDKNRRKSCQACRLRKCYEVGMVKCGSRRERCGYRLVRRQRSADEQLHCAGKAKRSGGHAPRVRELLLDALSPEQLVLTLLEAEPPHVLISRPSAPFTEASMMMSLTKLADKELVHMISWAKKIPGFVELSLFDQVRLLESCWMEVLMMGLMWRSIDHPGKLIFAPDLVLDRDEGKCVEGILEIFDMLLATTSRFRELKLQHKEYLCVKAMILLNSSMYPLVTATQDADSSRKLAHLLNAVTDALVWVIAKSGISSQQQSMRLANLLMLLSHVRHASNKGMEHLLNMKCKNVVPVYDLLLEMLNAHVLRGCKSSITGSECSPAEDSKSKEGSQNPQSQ

| Structure (SMILES) | Potency |
| --- | --- |
| CCCCCCCC(=O)[O-].CCCCCCCC(=O)[O-].[Zn+2] | inactive |
| CCc1cc(SCc2sc(-c3ccc(C(F)(F)F)cc3)nc2CN2CCN(c3ccc(OC)cc3)CC2)ccc1OCC(=O)O | inactive |
| Cc1ccc(-n2nc(C(C)(C)C)cc2NC(=O)Nc2ccc(OCCN3CCOCC3)c3ccccc23)cc1 | inactive |
| CC(C)OC(=O)c1cc2c(OCC(O)CNC(C)(C)C)cccc2[nH]1 (stereo unspecified) | inactive |
| Cc1cccc(N(C)C(=S)Oc2ccc3c(c2)C2CCC3C2)c1 (stereo unspecified) | inactive |
| Cc1cc(N)c(S(=O)(=O)O)cc1Cl | inactive |
| COCCCC/C(=N\OCCN)c1ccc(C(F)(F)F)cc1 | inactive |
| C1CCCC1 | inactive |
| C[C@@H](NCCCc1cccc(C(F)(F)F)c1)c1cccc2ccccc12 | inactive |
| O=c1cccccc1O | inactive |
| NNc1nc(-c2ccc(N)cc2)cs1 | inactive |
| CCCCN(CCCC)C(=O)N(CCCC)CCCC | inactive |
| Clc1ccc2nsnc2c1NC1=NCCN1 | inactive |
| CCC1OCC(COc2ccc(Oc3ccccc3)cc2)O1 (stereo unspecified) | inactive |
| N#CC1(c2ccc(F)cc2)CCC(=O)CC1 | inactive |
| CC(C)(C)CC(C)(C)c1ccc(OCCOCC[N+](C)(C)Cc2ccccc2)cc1 | inactive |
| COc1cc(-c2nc(NC(=O)c3cc4cc(C)cc(C)c4n3CC(=O)O)sc2CCC2CCCCC2)c(OC)cc1Cl | inactive |

Biological target: Estrogen receptor beta (Homo sapiens) (UniProt Q92731)
Assay: qHTS assay to identify small molecule antagonists of the estrogen receptor beta (ER-beta) signaling pathway (AID 1259378; active means well fitted inhibition curve with a large enough effect in the signal ratio in the repeat runs, not every such curve was filed as active; the % refers to the signal ratio; further: potency means the concentration at half of the fitted maximal effect)
Conditions: ER-beta-UAS-bla HEK293T, beta-lactamase FRET ratio, 16 h; series mostly up to 92.4 µM
Summary of the method: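 Antagonist mode: compounds added to beta-lactamase reporter HEK293T ER-beta-UAS cells stimulated with E2 (1nM final), 16 hr at 37C. LiveBLAzer B/G FRET substrate, 2 hours room temperature, fluorescence read-out.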

| Structure (SMILES) | Potency |
| --- | --- |
| CCN(Cc1cccnc1)C(=O)c1cccc(Cl)c1[C@]1(C)C(=O)N(Cc2ccc(OC)cc2OC)c2ccc(Cl)cc21 | 8.07 µM (active) |
| Clc1ccc(C(Cn2ccnc2)OCc2ccc(Sc3ccccc3)cc2)c(Cl)c1 (stereo unspecified) | inactive |
| O=C(N/N=C/c1ccccc1O)c1ccncc1 | 2.11 µM (active) |
| O=S1(=O)CC(Cl)(Cl)C(Cl)(Cl)C1 | 4.86 µM (active) |
| Cn1cc(C(=O)[C@@H]2CCc3nc[nH]c3C2)c2ccccc21 | inactive |
| CC(C)CCCCCCCCCCCCCCC(=O)O | inactive |
| Cc1[nH]cnc1C[C@H]1CCc2c(C)c3ccccc3n2C1=O | 29.9 µM (active) |
| NC(=O)NS(=O)(=O)c1ccc(N)cc1 | inactive |
| C[n+]1ccn(Cc2ccccc2)c1 | inactive |
| COc1cc(-c2ccc(N=C=O)c(OC)c2)ccc1N=C=O | inactive |
| OCCN1CCN(CC/C=C2/c3ccccc3Sc3ccc(C(F)(F)F)cc32)CC1 | 11.9 µM (active) |
| Cc1onc(-c2ccccc2Cl)c1C(=O)N[C@@H]1C(=O)N2[C@@H]1SC(C)(C)[C@@H]2C(=O)O | inactive |
| CCCC(C)c1ccccc1O (stereo unspecified) | inactive |
| OCCCCCCCCCCCCBr | 55.3 µM (active) |
| C/C(=C(/OCCOc1ccc(Cl)cc1)c1ccc(Cl)cc1Cl)n1ccnc1 | 13.3 µM (active) |
| O=C(c1ccc(F)cc1)C1CCN(CCn2c(=O)[nH]c3ccccc3c2=O)CC1 | inactive |
| CCC(CN)=C(c1ccccc1)c1ccccc1 | 23.7 µM (active) |

| Structure (SMILES) | Potency |
| --- | --- |
| CCOC(=O)O[C@]1(C(=O)OCCl)CC[C@H]2[C@@H]3CCC4=CC(=O)C=C[C@]4(C)[C@H]3[C@@H](O)C[C@@]21C | inactive |
| CCCCCCCC(=O)[O-].CCCCCCCC(=O)[O-].[Zn+2] | inactive |
| CCc1cc(SCc2sc(-c3ccc(C(F)(F)F)cc3)nc2CN2CCN(c3ccc(OC)cc3)CC2)ccc1OCC(=O)O | 5.45 µM (active) |
| Cc1ccc(-n2nc(C(C)(C)C)cc2NC(=O)Nc2ccc(OCCN3CCOCC3)c3ccccc23)cc1 | 26.6 µM (active) |
| CC(C)OC(=O)c1cc2c(OCC(O)CNC(C)(C)C)cccc2[nH]1 (stereo unspecified) | inactive |
| Cc1cccc(N(C)C(=S)Oc2ccc3c(c2)C2CCC3C2)c1 (stereo unspecified) | inactive |
| Cc1cc(N)c(S(=O)(=O)O)cc1Cl | inactive |
| COCCCC/C(=N\OCCN)c1ccc(C(F)(F)F)cc1 | 29.8 µM (active) |
| C1CCCC1 | inactive |
| C[C@@H](NCCCc1cccc(C(F)(F)F)c1)c1cccc2ccccc12 | 10.6 µM (active) |
| O=c1cccccc1O | inactive |
| NNc1nc(-c2ccc(N)cc2)cs1 | inactive |
| CCCCN(CCCC)C(=O)N(CCCC)CCCC | inactive |
| Clc1ccc2nsnc2c1NC1=NCCN1 | inactive |
| CCC1OCC(COc2ccc(Oc3ccccc3)cc2)O1 (stereo unspecified) | inactive |
| N#CC1(c2ccc(F)cc2)CCC(=O)CC1 | inactive |
| CC(C)(C)CC(C)(C)c1ccc(OCCOCC[N+](C)(C)Cc2ccccc2)cc1 | 26.6 µM (active) |
